Results on 13 molecules are retold here after ChEMBL document CHEMBL1157539, “Thousands of chemical starting points for antimalarial lead identification” (Nature, 2010).

What is called Inhibition is the change of the read-out against control, counted positive when it falls. Low readings indicate a response near the control, high ones a response far below the control.

The subject of this assay is Plasmodium falciparum. Kind of assay: GSK_TCMDC: Inhibition of Plasmodium falciparum 3D7 in whole red blood cells, using parasite LDH activity as an index of growth. Test compounds present at 2uM. Type of assay: functional.
On to `CCOc1cc(C(=O)Nc2ccc3nc(N(CC)CC)cc(C)c3c2)cc(OCC)c1OCC`, for which the Inhibition is 98%.

Take `CCCNCc1ccc(-c2ccc(CN(CCOC)C(=O)c3cnc(C)cn3)cc2)nc1.O=C(O)C(F)(F)F`: the Inhibition amounted to 81%.

For `COc1ccc2ncc(F)c([C@@H](O)CN3CCC(NCc4cc5c(cn4)OCS5)CC3)c2c1.Cl`, the Inhibition was determined as 100%. Molecule `Cc1cccc2nc(-c3cccc(-c4ccc(NC(=O)c5cnn6cccnc56)cc4)c3)[nH]c12` showed an Inhibition of 100%. In turn, `COC(=O)Cc1ccc(N)c2ccccc12.Cl` showed an Inhibition of 98%. The figure for `CCCCC(CC)CN1C(=O)C(c2ccccc2)(c2ccccc2)N=C1N.O=CO` (stereo not drawn) is 94%; for `CCCOc1cccc(C(=O)N[C@@H](Cc2ccccc2)[C@H](O)CNCc2cccc(OC)c2)c1` it is 100%. Molecule `CCC(C)NS(=O)(=O)c1ccc2nc(Nc3ccc(C)cc3)n(C3CCCCC3)c2c1` (stereo not drawn) gave an Inhibition of 97%. The figure for `CCNc1cc(C(=O)N[C@@H](Cc2ccccc2)[C@H](O)CNCc2cccc(-c3cncnc3)c2)cc(N2CCCC2=O)c1.O=C(O)C(F)(F)F` is 97%.

`O=C(O)C(F)(F)F.O=S(=O)(NC1CCN(c2ccnc3cc(Cl)ccc23)C1)c1ccc(C(F)(F)F)cc1` (stereo not drawn): the Inhibition amounted to 100%. `O=[N+]([O-])c1cccc(-c2ccc(C=NNc3cc(N4CCCC4)nc(N4CCCC4)n3)o2)c1` yielded an Inhibition of 100%.

Regarding `O=c1c(Br)c(C(F)(F)F)[nH]c2ccc(Oc3ccccc3)cc12`, the Inhibition is on record as 91%. The same measure for `O=C(O)C(F)(F)F.O=c1ccc2ccc(F)c3c2n1CC3CN1CCC(NCc2cccc(-c3cccs3)c2)CC1` (stereo not drawn): 100%.
